# Structures can show the parent of a compound that is named as a salt. ± gives the standard deviation of the averaged measurements.
# Experiments:
# Assay in all cases: growth (OD600 after 10 h); higher = more growth (less inhibition)
# [1] = test system: E. coli TESEC Alr+ wild-type control; conditions: compound 0.1 mM; raw OD600 reference: median of DMSO wells 0.241, cell-free background 0.041
# Method: (§1)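 TESEC Mtb Alr E. coli, or the Alr+ wild-type control, in 384-well plates with Prestwick library compounds at 0.1 mM and 1% DMSO, across arabinose induction levels of 1E3 to 1E7 nM. Growth is read as OD600 after 10 h at 37 °C in triplicate biological replicates.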
# [2] = test system: E. coli TESEC Mtb Alr; conditions: compound 0.1 mM
# Method: as §1
# [3] = test system: E. coli TESEC Mtb Asd; conditions: compound 0.1 mM
# Method: (§2)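 TESEC E. coli strains in which the native enzyme is deleted and replaced by arabinose-inducible Mtb Asd, DapB, CysH or TrpD, each grown in its selective medium. Strains were screened against the Prestwick library at 0.1 mM and 1% DMSO in 384-well format at low and high arabinose induction. Growth is read as OD600 after 10 h in triplicate.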
# [4] = test system: E. coli TESEC Mtb Alr; conditions: compound 0.1 mM; remark: listed apart in the source
# Method: (§3)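 TESEC Mtb Alr E. coli (ΔaraC ΔtolC ΔentC Δalr ΔdadX, arabinose-inducible Mtb Alr) or the Alr+ wild-type control strain, grown in defined M9-fructose medium without D-alanine in 96-well plates with Prestwick library compounds at 0.1 mM and 1% DMSO. Low Alr induction is 0.1 µM arabinose and high induction is 10 mM arabinose.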
# [5] = test system: E. coli TESEC Mtb DapB; conditions: compound 0.1 mM
# Method: as §2
# [6] = test system: E. coli TESEC Alr+ wild-type control; conditions: compound 0.1 mM; raw OD600 reference: median of DMSO wells 0.49, cell-free background 0.052
# Method: as §3
# [7] = arabinose 1000 nM, raw OD600 reference: median of DMSO wells 0.294, cell-free background 0.041
# [8] = arabinose 10000 nM, raw OD600 reference: median of DMSO wells 0.264, cell-free background 0.041
# [9] = arabinose 100000 nM, raw OD600 reference: median of DMSO wells 0.201, cell-free background 0.041
# [10] = arabinose 1000000 nM, raw OD600 reference: median of DMSO wells 0.193, cell-free background 0.041
# [11] = arabinose 10000000 nM, raw OD600 reference: median of DMSO wells 0.146, cell-free background 0.041
# [12] = arabinose induction (level): High, raw OD600 reference: median of DMSO wells 0.331, cell-free background 0.041
# [13] = arabinose induction (level): Low, raw OD600 reference: median of DMSO wells 0.417, cell-free background 0.041
# [14] = arabinose 100 nM, raw OD600 reference: median of DMSO wells 0.413, cell-free background 0.052
# [15] = arabinose 10000000 nM, raw OD600 reference: median of DMSO wells […], cell-free background 0.052
# [16] = arabinose induction (level): High, raw OD600 reference: median of DMSO wells […], cell-free background 0.041
# [17] = arabinose induction (level): Low, raw OD600 reference: median of DMSO wells 0.227, cell-free background 0.041
Compound,growth [1],"growth [2, 7]","growth [2, 8]","growth [2, 9]","growth [2, 10]","growth [2, 11]","growth [3, 12]","growth [3, 13]","growth [4, 14]","growth [4, 15]","growth [5, 16]","growth [5, 17]",growth [6]
O=C(O)CCCc1ccc(N(CCCl)CCCl)cc1 [Chlorambucil],0.2478 ± 0.002,0.296 ± 0.0033,0.263 ± 0.0054,0.206 ± 0.0083,0.191 ± 0.0081,0.135 ± 0.0069,0.258 ± 0.086,0.288 ± 0.096,0.429 ± 0.0069,0.326 ± 0.016,,,
C(#CCN1CCCC1)CN1CCCC1 [Tremorine dihydrochloride],0.275 ± 0.0094,,,,,,0.425 ± 0.059,0.464 ± 0.029,0.415 ± 0.018,0.375 ± 0.023,0.2 ± 0.015,0.234 ± 0.059,
CCC1=C[C@H]2CN3CCc4c([nH]c5ccccc45)[C@](C(=O)OC)(C2)[C@H]13 [Catharanthine],0.203 ± 0.0049,,,,,,0.2 ± 0.032,0.437 ± 0.016,0.4199 ± 0.0038,0.3 ± 0.017,0.167 ± 0.0065,0.1738 ± 0.0015,
NC(=O)OCCCc1ccccc1 [Phenprobamate],0.219 ± 0.0026,0.274 ± 0.0083,0.258 ± 0.011,0.183 ± 0.018,0.192 ± 0.012,0.138 ± 0.0065,0.31 ± 0.11,0.323 ± 0.063,0.421 ± 0.011,0.352 ± 0.02,,,
C#CCN(C)[C@H](C)Cc1ccccc1 [Selegiline hydrochloride],0.251 ± 0.0044,,,,,,0.291 ± 0.064,0.391 ± 0.016,0.405 ± 0.017,0.342 ± 0.017,,,
C=CC[C@]1(O)CC[C@H]2[C@@H]3CCC4=CC(=O)CCC4=C3C=C[C@@]21C [Altrenogest],0.132 ± 0.0045,0.16 ± 0.0073,0.167 ± 0.0079,0.144 ± 0.0049,0.0767 ± 0.0035,0.118 ± 0.005,0.148 ± 0.027,0.126 ± 0.021,0.376 ± 0.0056,0.134 ± 0.011,,,
C#C[C@]1(O)CC[C@H]2[C@@H]3CCC4=CC(=O)CCC4=C3C=C[C@@]21CC [Gestrinone],0.13 ± 0.0014,0.195 ± 0.02,0.18 ± 0.0068,0.173 ± 0.0028,0.105 ± 0.011,0.134 ± 0.0068,0.216 ± 0.065,0.253 ± 0.12,0.374 ± 0.0073,0.165 ± 0.03,,,
CC(=O)O[C@H]1C[C@H](O[C@H]2[C@@H](O)C[C@H](O[C@H]3[C@@H](O)C[C@H](O[C@H]4CC[C@@]5(C)[C@H](CC[C@@H]6[C@@H]5C[C@@H](O)[C@]5(C)[C@@H](C7=CC(=O)OC7)CC[C@]65O)C4)O[C@@H]3C)O[C@@H]2C)O[C@H](C)[C@H]1O[C@@H]1O[C@H](CO)[C@@H](O)[C@H](O)[C@H]1O [Lanatoside C],0.198 ± 0.0032,0.261 ± 0.024,0.26 ± 0.0028,0.295 ± 0.031,0.19 ± 0.0089,0.243 ± 0.024,0.339 ± 0.04,0.417 ± 0.057,0.4014 ± 0.0037,0.354 ± 0.0094,,,
O[C@@H]1CCCC[C@H]1N1CCC(c2ccccc2)CC1 [L(-)-vesamicol hydrochloride],0.216 ± 0.0031,0.281 ± 0.014,0.251 ± 0.0068,0.176 ± 0.012,0.182 ± 0.0074,0.141 ± 0.0046,0.294 ± 0.048,0.381 ± 0.016,0.414 ± 0.012,0.358 ± 0.0053,,,
CC(Cc1ccc(O)cc1)NCC(O)c1cc(O)cc(O)c1 (stereo not drawn) [Fenoterol hydrobromide],0.241 ± 0.0046,,,,,,0.298 ± 0.046,0.419 ± 0.025,0.406 ± 0.011,0.344 ± 0.0099,,,0.575 ± 0.046
CN(C)C(=O)Oc1cc(OC(=O)N(C)C)cc(C(O)CNC(C)(C)C)c1 (stereo not drawn) [Bambuterol hydrochloride],0.22 ± 0.0079,,,,,,0.328 ± 0.026,0.39 ± 0.047,0.405 ± 0.011,0.342 ± 0.015,,,
CC[C@@H](C(N)=O)N1CCCC1=O [Levetiracetam],0.247 ± 0.0084,,,,,,0.256 ± 0.074,0.313 ± 0.057,0.409 ± 0.0085,0.364 ± 0.028,,,
CCC(=O)O[C@H]1CC[C@H]2[C@@H]3CCC4=CC(=O)CC[C@]4(C)[C@H]3CC[C@]12C [Testosterone propionate],0.157 ± 0.016,,,,,,0.336 ± 0.065,0.454 ± 0.04,0.269 ± 0.18,0.148 ± 0.025,,,
C[C@]12CC[C@@H](O)C[C@@H]1CC[C@@H]1[C@@H]2CC[C@]2(C)C(=O)CC[C@@H]12 [Androsterone],0.117 ± 0.0044,0.123 ± 0.002,0.212 ± 0.012,0.118 ± 0.0038,0.0932 ± 0.0027,0.0878 ± 0.0015,0.148 ± 0.026,0.324 ± 0.044,0.3429 ± 0.0014,0.0883 ± 0.011,,,
Fc1ccc(C(OCCN2CCN(CCCc3ccccc3)CC2)c2ccc(F)cc2)cc1,0.0433 ± 0.0027,0.04027 ± 0.00025,0.0453 ± 0.00061,0.0419 ± 0.0013,0.045 ± 0.00035,0.0435 ± 0.00049,0.0464 ± 0.00055,0.04613 ± 0.00046,0.235 ± 0.15,0.0503 ± 0.0006,,,
CN1C(=O)CCS(=O)(=O)C1c1ccc(Cl)cc1 (stereo not drawn) [Chlormezanone],0.244 ± 0.0034,0.298 ± 0.018,0.256 ± 0.0031,0.256 ± 0.012,0.188 ± 0.013,0.146 ± 0.005,0.328 ± 0.08,0.407 ± 0.066,0.408 ± 0.011,0.367 ± 0.0068,,,
C[C@H](N)[C@H](O)c1ccc(O)c(O)c1 [Levonordefrin],0.1755 ± 0.00087,0.276 ± 0.013,0.26 ± 0.0038,0.206 ± 0.0036,0.118 ± 0.0043,0.131 ± 0.0047,0.194 ± 0.014,0.357 ± 0.0047,0.398 ± 0.024,0.371 ± 0.017,,,
COc1ccc(C(=O)N2CCCC2=O)cc1 [Aniracetam],0.25 ± 0.0051,,,,,,0.235 ± 0.057,0.309 ± 0.058,0.405 ± 0.011,0.343 ± 0.012,,,0.467 ± 0.054
COP(=O)(OC)C(O)C(Cl)(Cl)Cl (stereo not drawn) [Trichlorfon],0.249 ± 0.0088,,,,,,0.348 ± 0.072,0.363 ± 0.079,0.412 ± 0.012,0.257 ± 0.17,0.208 ± 0.028,0.272 ± 0.071,0.505 ± 0.046
C[C@@H]1CC[C@H]2[C@@H](C)C(=O)O[C@@H]3O[C@@]4(C)CC[C@@H]1[C@]32OO4 [Artemisinin],0.125 ± 0.01,,,,,,0.219 ± 0.025,0.216 ± 0.042,0.348 ± 0.0058,0.135 ± 0.025,0.179 ± 0.012,0.191 ± 0.0069,0.33 ± 0.0069
S=C(NC1CCCCC1)N1CCC(c2cnc[nH]2)CC1 [Thioperamide maleate],0.218 ± 0.0074,,,,,,0.273 ± 0.013,0.495 ± 0.039,0.402 ± 0.016,0.299 ± 0.029,,,
CN[C@@H]1C[C@@H](c2ccc(Cl)c(Cl)c2)c2ccccc21 [Indatraline hydrochloride],0.0397 ± 0.00076,0.0417 ± 0.00046,0.0413 ± 0.00055,0.0425 ± 0.0013,0.03897 ± 0.00015,0.0445 ± 0.002,0.0513 ± 0.0011,0.0522 ± 0.0001,0.24 ± 0.15,0.0505 ± 0.00096,,,
CCC1(c2cccc(O)c2)CCCCN(C)C1 (stereo not drawn) [Meptazinol hydrochloride],0.2565 ± 0.0013,,,,,,0.176 ± 0.04,0.41 ± 0.095,0.411 ± 0.014,0.323 ± 0.023,0.215 ± 0.026,0.217 ± 0.024,
C[C@@]12N[C@@H](Cc3ccccc31)c1ccccc12 [(-)-MK 801 hydrogen maleate],0.226 ± 0.014,,,,,,0.244 ± 0.014,0.514 ± 0.039,0.412 ± 0.017,0.2863 ± 0.0016,0.213 ± 0.036,0.221 ± 0.018,
COc1ccc(CCN2CCC(Nc3nc4ccccc4n3Cc3ccc(F)cc3)CC2)cc1 [Astemizole],0.041 ± 0.00045,,,,,,0.0477 ± 0.0029,0.053 ± 0.004,0.176 ± 0.22,0.0525 ± 0.0011,0.04653 ± 0.00032,0.0845 ± 0.059,
C[C@]12COC(=O)C[C@@H]1CC[C@@H]1[C@@H]2CC[C@@]2(C)[C@H]1CC[C@]2(C)O [Oxandrolone],0.157 ± 0.0027,,,,,,0.148 ± 0.0058,0.319 ± 0.033,0.42 ± 0.0079,0.246 ± 0.019,,,
CC(NC(C)(C)C)C(=O)c1cccc(Cl)c1 (stereo not drawn) [Bupropion hydrochloride],0.226 ± 0.0027,,,,,,0.356 ± 0.055,0.41 ± 0.03,0.404 ± 0.012,0.365 ± 0.0095,,,
CC(C)(C)NCC(O)c1ccccc1Cl (stereo not drawn) [Tulobuterol],0.22 ± 0.005,,,,,,0.246 ± 0.067,0.296 ± 0.019,0.409 ± 0.0083,0.341 ± 0.018,0.181 ± 0.017,0.21 ± 0.016,0.507 ± 0.082
CC(C)N(CCC(C(N)=O)(c1ccccc1)c1ccccn1)C(C)C (stereo not drawn) [Disopyramide],0.2355 ± 0.0022,,,,,,0.313 ± 0.084,0.408 ± 0.057,0.41 ± 0.0056,0.351 ± 0.007,0.175 ± 0.0095,0.195 ± 0.02,
CC(=O)O[C@H]1C[C@@H]2CC[C@@H]3[C@H](CC[C@@]4(C)[C@H]3C[C@H]([N+]3(C)CCCCC3)[C@@H]4OC(C)=O)[C@@]2(C)C[C@@H]1[N+]1(C)CCCCC1 [Pancuronium bromide],0.232 ± 0.0035,0.318 ± 0.0065,0.2563 ± 0.0013,0.194 ± 0.021,0.168 ± 0.0052,0.154 ± 0.0046,0.242 ± 0.064,0.407 ± 0.014,0.421 ± 0.026,0.349 ± 0.019,,,

# — the supplement of paper PMC9262897, “Low-cost anti-mycobacterial drug discovery using engineered E. coli” (Nature Communications, 2022)
